# According to the supplement of paper PMC8728848:
# The full list was thinned out, with the strongest signals kept by preference.
# B1: SUN4P (Saccharomyces cerevisiae), P53616 (protein)
# chain: MGSSHHHHHHSSGLVPRGSHNGSIYGDLADFSGPYEKFEDGTIPCGQFPSGQGVIPISWLDEGGWSGVENTDTSTGGSCKEGSYCSYACQPGMSKTQWPSDQPSDGRSIGGLLCKDGYLYRSNTDTDYLCEWGVDAAYVVSELSNDVAICLTDYPGTENMVIPTYVQAGDSLPLTVVDQDTYYTWQGLKTSAQYYVNNAGISVEDACVWGSSSSGVGNWAPLNFGAGSSDGVAYLSLIPNPNNGNALNFNVKIVAADDSSTVNGECIYENGSFSGGSDGCTVSVTAGKAKFVLYN
# What was measured:
# Experiment in all cases: glycan array binding signal (z-score within array); higher = stronger binding
# Conditions in all cases: glycan notation: IUPAC condensed, linker removed; mutation: R276L
# [1] = target: Fuc(a1-2)Gal(b1-3)[Fuc(a1-4)]GlcNAc(b1-3)[Fuc(a1-3)[Gal(b1-4)]GlcNAc(b1-6)]Gal(b1-4)Glc
# Outline: (§1)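 Glycan array data came from 3228 arrays in the Consortium for Functional Glycomics database, and only arrays with an available protein sequence were kept. Glycan names were put into IUPAC-condensed notation, and columns mapping to the same glycan were averaged. The binding signal is a within-array Z-score, averaged across arrays of one protein sequence run at different concentrations or buffers and across linkers. A negative Z-score can be read as non-binding.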
# [2] = target: Fuc(a1-2)Gal(b1-3)[Fuc(a1-4)]GlcNAc(b1-3)[Gal(b1-4)GlcNAc(b1-6)]Gal(b1-4)Glc
# Outline: as §1
# [3] = target: Fuc(a1-2)Gal(b1-4)GlcNAc(b1-2)Man(a1-3)[Fuc(a1-2)Gal(b1-4)GlcNAc(b1-2)Man(a1-6)]Man(b1-4)GlcNAc(b1-4)GlcNAc
# Outline: as §1
# [4] = target: Fuc(a1-2)Gal(b1-4)GlcNAc(b1-3)GalNAc
# Outline: as §1
# [5] = target: Fuc(a1-2)Gal(b1-4)GlcNAc(b1-3)[Fuc(a1-2)Gal(b1-4)GlcNAc(b1-6)]GalNAc
# Outline: as §1
# [6] = target: Fuc(a1-2)Gal(b1-4)GlcNAc6S
# Outline: as §1
# [7] = target: Fuc(a1-2)[GalNAc(a1-3)]Gal(b1-3)GalNAc(b1-3)Gal(a1-4)Gal(b1-4)Glc
# Outline: as §1
# [8] = target: Fuc(a1-2)[GalNAc(a1-3)]Gal(b1-3)GlcNAc
# Outline: as §1
# [9] = target: Fuc(a1-2)[GalNAc(b1-3)]Gal
# Outline: as §1
# [10] = target: Gal(a1-3)Gal(b1-3)[Fuc(a1-4)]GlcNAc(b1-2)Man(a1-3)[Gal(a1-3)Gal(b1-3)[Fuc(a1-4)]GlcNAc(b1-2)Man(a1-6)]Man(b1-4)GlcNAc(b1-4)GlcNAc
# Outline: as §1
# Gal(a1-4)GlcNAc = target: Gal(a1-4)GlcNAc
# Outline: as §1
# Gal(b1-2)Gal = target: Gal(b1-2)Gal
# Outline: as §1
# Gal(b1-3)Gal = target: Gal(b1-3)Gal
# Outline: as §1
# Gal(b1-3)GalNAc = target: Gal(b1-3)GalNAc
# Outline: as §1
# Gal(b1-3)GalNAc(b1-3)Gal = target: Gal(b1-3)GalNAc(b1-3)Gal
# Outline: as §1
# [11] = target: Gal(b1-3)GalNAc(b1-4)Gal(b1-4)Glc
# Outline: as §1
# Gal(b1-3)GlcNAc = target: Gal(b1-3)GlcNAc
# Outline: as §1
# [12] = target: Gal(b1-3)GlcNAc(b1-2)Man(a1-3)[Gal(b1-3)GlcNAc(b1-2)Man(a1-6)]Man(b1-4)GlcNAc(b1-4)GlcNAc
# Outline: as §1
# [13] = target: Gal(b1-3)GlcNAc(b1-3)Gal(b1-4)Glc
# Outline: as §1
# [14] = target: Gal(b1-3)GlcNAc(b1-3)Gal(b1-4)GlcNAc(b1-2)[Gal(b1-3)GlcNAc(b1-3)Gal(b1-4)GlcNAc(b1-6)]Man(a1-6)[Gal(b1-3)GlcNAc(b1-3)Gal(b1-4)GlcNAc(b1-2)Man(a1-3)]Man(b1-4)GlcNAc(b1-4)[Fuc(a1-6)]GlcNAc
# Outline: as §1
# [15] = target: Gal(b1-3)[Neu5Ac(a2-6)]GalNAc
# Outline: as §1
# [16] = target: Gal(b1-4)GlcNAc(b1-2)Man(a1-3)Man(b1-4)GlcNAc(b1-4)GlcNAc
# Outline: as §1
# [17] = target: Gal(b1-4)GlcNAc(b1-2)Man(a1-3)[GlcNAc(b1-2)Man(a1-6)]Man(b1-4)GlcNAc(b1-4)GlcNAc
# Outline: as §1
# [18] = target: Gal(b1-4)GlcNAc(b1-2)[Gal(b1-4)GlcNAc(b1-4)]Man(a1-3)[GlcNAc(b1-4)][Gal(b1-4)GlcNAc(b1-2)[Gal(b1-4)GlcNAc(b1-6)]Man(a1-6)]Man(b1-4)GlcNAc(b1-4)GlcNAc
# Outline: as §1
# [19] = target: Gal(b1-4)GlcNAc(b1-3)Gal(b1-4)GlcNAc(b1-2)[Gal(b1-4)GlcNAc(b1-3)Gal(b1-4)GlcNAc(b1-6)]Man(a1-6)[Gal(b1-4)GlcNAc(b1-3)Gal(b1-4)GlcNAc(b1-2)Man(a1-3)]Man(b1-4)GlcNAc(b1-4)GlcNAc
# Outline: as §1
# [20] = target: Gal(b1-4)GlcNAc(b1-3)Gal(b1-4)GlcNAc(b1-3)Gal(b1-4)GlcNAc(b1-2)Man(a1-3)[Gal(b1-4)GlcNAc(b1-3)Gal(b1-4)GlcNAc(b1-3)Gal(b1-4)GlcNAc(b1-2)Man(a1-6)]Man(b1-4)GlcNAc(b1-4)GlcNAc
# Outline: as §1
# [21] = target: Gal(b1-4)GlcNAc(b1-3)Gal(b1-4)GlcNAc(b1-3)Gal(b1-4)GlcNAc(b1-2)[Gal(b1-4)GlcNAc(b1-3)Gal(b1-4)GlcNAc(b1-3)Gal(b1-4)GlcNAc(b1-6)]Man(a1-6)[Gal(b1-4)GlcNAc(b1-3)Gal(b1-4)GlcNAc(b1-3)Gal(b1-4)GlcNAc(b1-2)Man(a1-3)]Man(b1-4)GlcNAc(b1-4)[Fuc(a1-6)]GlcNAc
# Outline: as §1
# [22] = target: Gal(b1-4)GlcNAc(b1-6)GalNAc
# Outline: as §1
# Gal3S6S(b1-4)GlcNAc = target: Gal3S6S(b1-4)GlcNAc
# Outline: as §1
# Gal4S6S(b1-4)GlcNAc = target: Gal4S6S(b1-4)GlcNAc
# Outline: as §1
# GalNAc(b1-4)GlcNAc = target: GalNAc(b1-4)GlcNAc
# Outline: as §1
# Glc(a1-6)Glc(a1-6)Glc = target: Glc(a1-6)Glc(a1-6)Glc
# Outline: as §1
# [23] = target: GlcNAc(a1-4)Gal(b1-3)GlcNAc
# Outline: as §1
# [24] = target: GlcNAc(a1-4)Gal(b1-4)GlcNAc(b1-3)Gal(b1-4)Glc
# Outline: as §1
# [25] = target: GlcNAc(a1-4)Gal(b1-4)GlcNAc(b1-3)Gal(b1-4)GlcNAc
# Outline: as §1
# [26] = target: GlcNAc(b1-3)Gal(b1-4)GlcNAc(b1-3)GalNAc
# Outline: as §1
# [27] = target: Man(a1-3)[Man(a1-6)]Man(b1-4)GlcNAc(b1-4)GlcNAc
# Outline: as §1
# [28] = target: Man(a1-3)[Man(a1-6)]Man(b1-4)GlcNAc(b1-4)[Fuc(a1-6)]GlcNAc
# Outline: as §1
# [29] = target: Neu5Ac(a2-3)Gal(b1-3)GlcNAc
# Outline: as §1
# [30] = target: Neu5Ac(a2-3)Gal(b1-3)[Neu5Ac(a2-6)]GalNAc
# Outline: as §1
# Neu5Ac(a2-3)Gal(b1-4)Glc = target: Neu5Ac(a2-3)Gal(b1-4)Glc
# Outline: as §1
# [31] = target: Neu5Ac(a2-3)Gal6S(b1-4)[Fuc(a1-3)]GlcNAc
# Outline: as §1
# [32] = target: Neu5Ac(a2-3)[GalNAc(b1-4)]Gal(b1-4)Glc
# Outline: as §1
# [33] = target: Neu5Ac(a2-6)Gal(b1-4)GlcNAc(b1-2)Man
# Outline: as §1
# [34] = target: Neu5Ac(a2-6)Gal(b1-4)GlcNAc(b1-2)Man(a1-6)[GlcNAc(b1-2)Man(a1-3)]Man(b1-4)GlcNAc(b1-4)GlcNAc
# Outline: as §1
# [35] = target: Neu5Ac(a2-6)GlcNAc(b1-4)GlcNAc
# Outline: as §1
# [36] = target: Neu5Gc(a2-3)Gal(b1-3)GlcNAc
# Outline: as §1
# [37] = target: Neu5Gc(a2-3)Gal(b1-4)GlcNAc(b1-3)Gal(b1-4)GlcNAc(b1-2)Man(a1-3)[Neu5Gc(a2-3)Gal(b1-4)GlcNAc(b1-3)Gal(b1-4)GlcNAc(b1-2)Man(a1-6)]Man(b1-4)GlcNAc(b1-4)GlcNAc
# Outline: as §1
binder,measurement,setting,value
B1,glycan array binding signal (z-score),[1],-1.15
same,glycan array binding signal (z-score),[2],-0.39
same,glycan array binding signal (z-score),[3],-0.72
same,glycan array binding signal (z-score),[4],-0.667
same,glycan array binding signal (z-score),[5],-0.351
same,glycan array binding signal (z-score),[6],1.81
same,glycan array binding signal (z-score),[7],-0.881
same,glycan array binding signal (z-score),[8],-0.545
same,glycan array binding signal (z-score),[9],1.77
same,glycan array binding signal (z-score),[10],-0.029
same,glycan array binding signal (z-score),Gal(a1-4)GlcNAc,-0.2
same,glycan array binding signal (z-score),Gal(b1-2)Gal,0.046
same,glycan array binding signal (z-score),Gal(b1-3)Gal,1.8
same,glycan array binding signal (z-score),Gal(b1-3)GalNAc,2.6
same,glycan array binding signal (z-score),Gal(b1-3)GalNAc(b1-3)Gal,7.07
same,glycan array binding signal (z-score),[11],11.2
same,glycan array binding signal (z-score),Gal(b1-3)GlcNAc,-0.318
same,glycan array binding signal (z-score),[12],-0.366
same,glycan array binding signal (z-score),[13],-0.852
same,glycan array binding signal (z-score),[14],2.11
same,glycan array binding signal (z-score),[15],2.79
same,glycan array binding signal (z-score),[16],-0.274
same,glycan array binding signal (z-score),[17],-0.054
same,glycan array binding signal (z-score),[18],0.051
same,glycan array binding signal (z-score),[19],-0.671
same,glycan array binding signal (z-score),[20],0.667
same,glycan array binding signal (z-score),[21],2.41
same,glycan array binding signal (z-score),[22],-0.068
same,glycan array binding signal (z-score),Gal3S6S(b1-4)GlcNAc,1.73
same,glycan array binding signal (z-score),Gal4S6S(b1-4)GlcNAc,0.289
same,glycan array binding signal (z-score),GalNAc(b1-4)GlcNAc,-0.514
same,glycan array binding signal (z-score),Glc(a1-6)Glc(a1-6)Glc,-1.11
same,glycan array binding signal (z-score),[23],1.83
same,glycan array binding signal (z-score),[24],-1.22
same,glycan array binding signal (z-score),[25],-0.664
same,glycan array binding signal (z-score),[26],2.14
same,glycan array binding signal (z-score),[27],-0.241
same,glycan array binding signal (z-score),[28],-0.543
same,glycan array binding signal (z-score),[29],0.214
same,glycan array binding signal (z-score),[30],-0.468
same,glycan array binding signal (z-score),Neu5Ac(a2-3)Gal(b1-4)Glc,-1.01
same,glycan array binding signal (z-score),[31],-1.12
same,glycan array binding signal (z-score),[32],1.36
same,glycan array binding signal (z-score),[33],0.374
same,glycan array binding signal (z-score),[34],0.936
same,glycan array binding signal (z-score),[35],2.98
same,glycan array binding signal (z-score),[36],0.424
same,glycan array binding signal (z-score),[37],-0.663
